Reference: PubChem BioAssay (EPA / NIEHS)
Inconclusive results are not listed. Activity calls are given as the source filed them. Rule for the calls, unless noted: active = hit-call score of the fitted dose curve at least 0.9, where 1 is the maximum; inconclusive = response in the unintended direction; inactive = score below 0.9.

Assays:
[1] = ATG_TAL_CIS: Attagene CIS-FACTORIAL HepG2 Assay for human TAL Basal Promoter (AID 2282966; active = hit-call score of the fitted dose curve at least 0.9, where 1 is the maximum; inactive = score below 0.9;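 note: background control endpoint measuring basal TAL promoter reporter mRNA not a specific factor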); conditions: HepG2 Attagene cis-factorial TAL promoter reporter; actives raise or lower the signal
In short: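 Steps: transfect HepG2 with multiple reporter transcription units; dose 24 h; isolate RNA, reverse-transcribe, PCR-amplify, label with 6-FAM, digest with HpaI; resolve by capillary electrophoresis. Bidirectional fitting against DMSO baseline.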

[2] = ATG_TGFb_CIS: Attagene CIS-FACTORIAL HepG2 Assay for human Transforming Growth Factor (TGF) (AID 2282967; active = hit-call score of the fitted dose curve at least 0.9, where 1 is the maximum; inactive = score below 0.9); conditions: HepG2 Attagene CIS TGFb reporter, mRNA transcription; actives raise or lower the signal
In short: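 HepG2 cells transiently transfected with cis-promoter-driven multiplexed reporter units; 24 h compound exposure. Reporter mRNA measured by RT-PCR, 6-FAM labeling, HpaI digestion and capillary electrophoresis; bidirectional fit versus DMSO baseline.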

[3] = ATG_VDRE_CIS: Attagene CIS-FACTORIAL HepG2 Assay for human Vitamin D Receptor Element (VDRE) (AID 2282968; active = hit-call score of the fitted dose curve at least 0.9, where 1 is the maximum; inactive = score below 0.9); conditions: HepG2 VDRE cis-reporter transcription, actives raise or lower the signal
In short: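 HepG2 cells transiently transfected with cis-element reporter units, dosed 24 h; reporter mRNA measured by RT-PCR, 6-FAM labeling, HpaI digestion and capillary electrophoresis. Activity fitted bidirectionally against DMSO baseline.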

[4] = molecular target: X-box-binding protein 1 (Homo sapiens) (UniProt P17861); test: ATG_Xbp1_CIS: Attagene CIS-FACTORIAL HepG2 Assay for human X-box Binding Protein 1 (XBP1) (AID 2282972; active = hit-call score of the fitted dose curve at least 0.9, where 1 is the maximum; inactive = score below 0.9); conditions: HepG2 XBP1 cis-element reporter, Attagene multiplex; actives raise or lower the signal
In short: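 HepG2 cells transiently transfected with cis-regulated multiple reporter transcription units; endogenous transcription factor activity measured 24 hours after chemical dosing. Reporter mRNA quantified by RT-PCR, 6-FAM primer extension, HpaI digestion and capillary electrophoresis; bidirectional fitting versus DMSO.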

[5] = ATG_M_19_TRANS: Attagene TRANS-FACTORIAL HepG2 Assay for M19 Transcription Factor (Internal Marker) (AID 2282974); conditions: HepG2 Attagene TRANS-FACTORIAL M19 internal marker reporter
In short: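 Using RT-PCR and capillary electrophoresis, reporter mRNA from transiently transfected human HepG2 cells was quantified following 24 h exposure; activity was fitted in the positive direction against DMSO.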

[6] = molecular target: Oxysterols receptor LXR-alpha (Homo sapiens) (UniProt Q13133); test: ATG_LXRa_TRANS: Attagene TRANS-FACTORIAL HepG2 Assay for human Liver X Receptor alpha (LXRa) (AID 2282980); conditions: HepG2 Attagene TRANS reporter, LXRa transactivation
In short: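 In this multiplexed TRANS system, compounds act on HepG2 cells carrying GAL4-UAS reporter units and a receptor-GAL4 fusion for 24 h. Induced reporter RNA is amplified, fluorescently labelled and sized by capillary electrophoresis, with DMSO as baseline.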

[7] = molecular target: Oxysterols receptor LXR-beta (Homo sapiens) (UniProt P55055); test: ATG_LXRb_TRANS: Attagene TRANS-FACTORIAL HepG2 Assay for human Liver X Receptor beta (LXRb) (AID 2282981); conditions: HepG2 Attagene TRANS GAL4-LXRb reporter, mRNA
In short: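 HepG2 cells transiently transfected with multiple reporter transcription units carrying chimeric NR-Gal4 proteins acting on GAL4-UAS reporters; compound exposure 24 h. Reporter mRNA quantified by RT-PCR, 6-FAM labelling, HpaI digestion and capillary electrophoresis; gain of signal versus DMSO.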

[8] = molecular target: Hepatocyte nuclear factor 4-alpha (Homo sapiens) (UniProt P41235); test: ATG_HNF4a_TRANS: Attagene TRANS-FACTORIAL HepG2 Assay for human Hepatocyte Nuclear Factor 4 alpha (HNF4a) (AID 2282982); conditions: HepG2 HNF4a transactivation reporter, mRNA readout
In short: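 HepG2 cells transiently transfected with multiplexed GAL4-UAS reporter units responsive to chimeric NR-GAL4 proteins; compound exposure 24 h. Reporter mRNA quantified by RT-PCR, 6-FAM labelling, HpaI digestion and capillary electrophoresis; gain of signal versus DMSO baseline.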

[9] = molecular target: Nuclear receptor subfamily 4 group A member 2 (Homo sapiens) (UniProt P43354); test: ATG_NURR1_TRANS: Attagene TRANS-FACTORIAL HepG2 Assay for human Nuclear Receptor Related Protein 1 (NURR1) (AID 2282985); conditions: HepG2 Attagene TRANS reporter, mRNA readout
In short: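 HepG2 cells transiently transfected with GAL4-UAS reporter units and chimeric NR-Gal4 constructs; chemical exposure 24 h. Reporter mRNA quantified by RT-PCR, fluorescent labelling and capillary electrophoresis; gain of signal fitted relative to DMSO baseline.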

[10] = molecular target: Transcriptional activator Myb (Homo sapiens) (UniProt P10242); test: ATG_Myb_CIS: Attagene CIS-FACTORIAL HepG2 Assay for human Myeloblastosis (Myb) Proto-Oncogene Transcription Factor (AID 2282986; active = hit-call score of the fitted dose curve at least 0.9, where 1 is the maximum; inactive = score below 0.9); conditions: HepG2 Attagene CIS-FACTORIAL Myb reporter transcription; actives raise or lower the signal
In short: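 In this HepG2 transient-transfection format, cis-regulated reporter mRNA is quantified 24 h post-dosing by RT-PCR with capillary electrophoresis, fitted bidirectionally to DMSO baseline.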

[11] = molecular target: Glucocorticoid receptor (Homo sapiens) (UniProt P04150); test: ATG_GR_TRANS: Attagene TRANS-FACTORIAL HepG2 Assay for human Glucocorticoid Receptor (GR) (AID 2282978); conditions: HepG2 Attagene TRANS GR reporter, mRNA transcription;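 note: activators score as hits since higher reporter transcript over DMSO is fitted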
In short: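 Exogenous NR-GAL4 fusion activity was assessed through induced GAL4-UAS reporter transcripts in transfected human HepG2 cells, quantified after 24 h by RT-PCR and fluorescent capillary electrophoresis with DMSO as baseline.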

[12] = ATG_M_32_TRANS: Attagene TRANS-FACTORIAL HepG2 Assay for M32 Transcription Factor (Internal Marker) (AID 2282984); conditions: HepG2 Attagene TRANS M32 internal marker reporter;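 note: transcript level of a background control reporter unit measured by RT-PCR and capillary electrophoresis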
In short: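 HepG2 cells transiently transfected with multiple GAL4-UAS reporter transcription units, dosed for 24 hours; reporter mRNA quantified by RT-PCR, 6-FAM primer extension, HpaI digestion and capillary electrophoresis. Gain-of-signal fitted versus DMSO baseline; internal background-control marker.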

[13] = molecular target: Estrogen-related receptor gamma (Homo sapiens) (UniProt P62508); test: ATG_ERRg_TRANS: Attagene TRANS-FACTORIAL HepG2 Assay for human Estrogen-Related Receptor gamma (ERRg) (AID 2282977); conditions: HepG2 Attagene TRANS reporter, ERRg transactivation;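 note: hits increase reporter signal over DMSO so potencies reflect activators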
In short: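 HepG2 cells transiently transfected with multiplexed GAL4-UAS reporter units and chimeric NR-Gal4 constructs were exposed to test chemicals for 24 h. Reporter mRNA was measured by RT-PCR, 6-FAM primer extension, HpaI digestion and capillary electrophoresis; gain-of-signal versus DMSO.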

[14] = ATG_M_06_TRANS: Attagene TRANS-FACTORIAL HepG2 Assay for M06 Transcription Factor (Internal Marker) (AID 2282983); conditions: HepG2 Attagene TRANS M06 internal marker reporter;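 note: reporter transcript level by RT-PCR then capillary electrophoresis fluorescence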
In short: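 Internal-marker background readout from a multiplexed TRANS reporter system in HepG2; 24 h dosing; mRNA induction quantified by RT-PCR plus capillary electrophoresis fluorescence; DMSO as negative control and baseline.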

[15] = molecular target: Bile acid receptor (Homo sapiens) (UniProt Q96RI1); test: ATG_FXR_TRANS: Attagene TRANS-FACTORIAL HepG2 Assay for Farnesoid X Receptor (FXR) (AID 2282979); conditions: HepG2 Attagene TRANS FXR-GAL4 reporter transcription;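 note: hits raise reporter mRNA above DMSO so AC50 marks FXR activation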
In short: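 After 24 h chemical treatment of transfected HepG2 cells, GAL4-UAS reporter transcripts driven by an exogenous FXR-GAL4 fusion were measured by RT-PCR and capillary electrophoresis. Increases over DMSO were fitted.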

[16] = molecular target: Nuclear receptor subfamily 1 group I member 3 (Homo sapiens) (UniProt Q14994); test: ATG_CAR_TRANS: Attagene TRANS-FACTORIAL HepG2 Assay for human Constitutive Androstane Receptor (CAR) (AID 2282969); conditions: HepG2 Attagene TRANS-FACTORIAL CAR reporter;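 note: activators raise reporter mRNA above DMSO so AC50 marks induction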
In short: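 HepG2 cells transiently transfected with multiplexed GAL4-UAS reporter units expressing chimeric NR-Gal4 proteins; compound exposure 24 h. Reporter mRNA measured by RT-PCR, 6-FAM labelling, HpaI digestion and capillary electrophoresis; gain-of-signal fitted against DMSO baseline.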

[17] = molecular target: Androgen receptor (Homo sapiens) (UniProt P10275); test: ATG_AR_TRANS: Attagene TRANS-FACTORIAL HepG2 Assay for human Androgen Receptor (AR) (AID 2282973); conditions: HepG2 Attagene TRANS-FACTORIAL AR reporter transcription
In short: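 Chimeric nuclear receptor–Gal4 activity was assessed in human HepG2 hepatocytes after 24 h chemical dosing. Induced reporter mRNA was detected via labelled RT-PCR fragments on capillary electrophoresis, and gain of signal was analysed against DMSO.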

Measured: AC50

Glucocorticoid receptor (Homo sapiens), sequence (P04150 whole entry, looked up, the tested form may be a part): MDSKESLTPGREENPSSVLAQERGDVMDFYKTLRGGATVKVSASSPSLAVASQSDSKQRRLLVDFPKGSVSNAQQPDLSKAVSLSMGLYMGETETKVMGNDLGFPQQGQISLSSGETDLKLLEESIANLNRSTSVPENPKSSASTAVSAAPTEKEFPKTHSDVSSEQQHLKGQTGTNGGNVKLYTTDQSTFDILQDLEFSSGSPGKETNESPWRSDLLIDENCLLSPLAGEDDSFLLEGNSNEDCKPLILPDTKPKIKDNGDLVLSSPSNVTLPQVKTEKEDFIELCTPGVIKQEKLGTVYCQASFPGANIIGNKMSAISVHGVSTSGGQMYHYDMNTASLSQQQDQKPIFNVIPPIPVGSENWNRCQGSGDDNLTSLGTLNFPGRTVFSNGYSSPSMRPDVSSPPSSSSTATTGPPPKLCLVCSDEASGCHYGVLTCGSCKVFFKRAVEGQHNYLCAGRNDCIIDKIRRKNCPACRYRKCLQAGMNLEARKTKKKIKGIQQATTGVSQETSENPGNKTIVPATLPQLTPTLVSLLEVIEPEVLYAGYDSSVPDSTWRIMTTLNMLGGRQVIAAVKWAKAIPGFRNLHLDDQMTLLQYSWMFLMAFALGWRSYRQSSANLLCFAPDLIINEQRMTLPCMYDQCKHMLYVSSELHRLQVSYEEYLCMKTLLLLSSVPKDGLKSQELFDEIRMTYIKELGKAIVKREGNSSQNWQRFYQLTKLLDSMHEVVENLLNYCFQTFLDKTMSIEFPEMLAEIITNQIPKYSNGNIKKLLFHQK
Nuclear receptor subfamily 4 group A member 2 (Homo sapiens), sequence (P43354 whole entry, looked up, the tested form may be a part): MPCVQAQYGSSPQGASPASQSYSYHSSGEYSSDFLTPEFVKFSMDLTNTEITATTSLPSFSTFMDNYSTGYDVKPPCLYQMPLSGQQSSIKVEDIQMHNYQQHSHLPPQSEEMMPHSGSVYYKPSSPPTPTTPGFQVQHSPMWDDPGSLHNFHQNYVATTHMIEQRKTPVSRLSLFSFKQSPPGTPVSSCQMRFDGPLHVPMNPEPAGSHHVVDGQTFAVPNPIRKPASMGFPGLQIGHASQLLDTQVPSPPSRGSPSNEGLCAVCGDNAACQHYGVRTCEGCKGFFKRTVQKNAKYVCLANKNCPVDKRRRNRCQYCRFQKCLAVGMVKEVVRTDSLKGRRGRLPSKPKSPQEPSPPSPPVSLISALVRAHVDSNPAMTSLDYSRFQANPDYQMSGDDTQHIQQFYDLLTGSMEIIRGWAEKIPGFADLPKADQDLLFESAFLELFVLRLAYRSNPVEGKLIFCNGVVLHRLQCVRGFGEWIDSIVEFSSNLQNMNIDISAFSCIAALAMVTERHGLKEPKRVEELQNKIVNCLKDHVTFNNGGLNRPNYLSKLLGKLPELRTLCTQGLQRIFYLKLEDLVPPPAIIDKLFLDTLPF
Transcriptional activator Myb (Homo sapiens), sequence (P10242 whole entry, looked up): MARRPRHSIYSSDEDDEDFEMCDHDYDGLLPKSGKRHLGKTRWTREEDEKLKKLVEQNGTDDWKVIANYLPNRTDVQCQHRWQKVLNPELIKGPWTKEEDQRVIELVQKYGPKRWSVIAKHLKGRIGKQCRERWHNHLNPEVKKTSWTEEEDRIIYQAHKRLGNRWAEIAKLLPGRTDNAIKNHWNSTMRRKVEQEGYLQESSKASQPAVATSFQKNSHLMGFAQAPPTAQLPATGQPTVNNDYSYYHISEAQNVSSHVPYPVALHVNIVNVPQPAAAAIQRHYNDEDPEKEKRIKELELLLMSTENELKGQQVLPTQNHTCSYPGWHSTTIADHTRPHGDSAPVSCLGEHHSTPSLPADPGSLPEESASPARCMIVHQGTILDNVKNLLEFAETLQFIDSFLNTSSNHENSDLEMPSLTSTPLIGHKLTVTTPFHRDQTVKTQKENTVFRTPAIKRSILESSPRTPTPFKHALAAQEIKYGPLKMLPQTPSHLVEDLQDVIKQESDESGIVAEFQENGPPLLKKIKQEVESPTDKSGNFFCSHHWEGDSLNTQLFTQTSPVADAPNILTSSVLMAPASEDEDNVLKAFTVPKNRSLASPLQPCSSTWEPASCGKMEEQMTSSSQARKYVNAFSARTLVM
Bile acid receptor (Homo sapiens), sequence (Q96RI1 whole entry, looked up, the tested form may be a part): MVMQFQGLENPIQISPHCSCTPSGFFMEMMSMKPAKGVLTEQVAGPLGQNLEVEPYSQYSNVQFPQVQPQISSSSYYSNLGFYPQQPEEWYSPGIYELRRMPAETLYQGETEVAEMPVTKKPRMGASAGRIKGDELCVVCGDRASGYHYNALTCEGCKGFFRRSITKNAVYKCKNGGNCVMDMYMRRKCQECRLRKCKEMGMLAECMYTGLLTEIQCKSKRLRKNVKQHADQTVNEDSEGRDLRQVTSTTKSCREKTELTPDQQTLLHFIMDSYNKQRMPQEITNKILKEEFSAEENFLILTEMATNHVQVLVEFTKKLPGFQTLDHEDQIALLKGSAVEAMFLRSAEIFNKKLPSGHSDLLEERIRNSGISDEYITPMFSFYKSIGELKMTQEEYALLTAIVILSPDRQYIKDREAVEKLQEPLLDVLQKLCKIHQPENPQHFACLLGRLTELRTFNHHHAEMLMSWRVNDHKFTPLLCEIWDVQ
Oxysterols receptor LXR-beta (Homo sapiens), sequence (P55055 whole entry, looked up, the tested form may be a part): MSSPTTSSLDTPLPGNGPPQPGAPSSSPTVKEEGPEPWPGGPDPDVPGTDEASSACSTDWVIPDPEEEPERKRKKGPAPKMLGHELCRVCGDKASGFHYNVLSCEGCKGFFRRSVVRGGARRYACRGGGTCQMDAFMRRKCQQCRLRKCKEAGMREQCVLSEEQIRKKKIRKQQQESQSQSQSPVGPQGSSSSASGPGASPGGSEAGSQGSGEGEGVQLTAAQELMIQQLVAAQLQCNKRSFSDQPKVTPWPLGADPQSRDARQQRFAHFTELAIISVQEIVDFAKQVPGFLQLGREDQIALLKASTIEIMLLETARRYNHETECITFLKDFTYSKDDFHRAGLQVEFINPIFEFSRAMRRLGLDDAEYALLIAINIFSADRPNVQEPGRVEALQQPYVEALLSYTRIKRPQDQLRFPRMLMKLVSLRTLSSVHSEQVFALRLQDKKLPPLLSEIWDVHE
Androgen receptor (Homo sapiens), sequence (P10275 whole entry, looked up, the tested form may be a part): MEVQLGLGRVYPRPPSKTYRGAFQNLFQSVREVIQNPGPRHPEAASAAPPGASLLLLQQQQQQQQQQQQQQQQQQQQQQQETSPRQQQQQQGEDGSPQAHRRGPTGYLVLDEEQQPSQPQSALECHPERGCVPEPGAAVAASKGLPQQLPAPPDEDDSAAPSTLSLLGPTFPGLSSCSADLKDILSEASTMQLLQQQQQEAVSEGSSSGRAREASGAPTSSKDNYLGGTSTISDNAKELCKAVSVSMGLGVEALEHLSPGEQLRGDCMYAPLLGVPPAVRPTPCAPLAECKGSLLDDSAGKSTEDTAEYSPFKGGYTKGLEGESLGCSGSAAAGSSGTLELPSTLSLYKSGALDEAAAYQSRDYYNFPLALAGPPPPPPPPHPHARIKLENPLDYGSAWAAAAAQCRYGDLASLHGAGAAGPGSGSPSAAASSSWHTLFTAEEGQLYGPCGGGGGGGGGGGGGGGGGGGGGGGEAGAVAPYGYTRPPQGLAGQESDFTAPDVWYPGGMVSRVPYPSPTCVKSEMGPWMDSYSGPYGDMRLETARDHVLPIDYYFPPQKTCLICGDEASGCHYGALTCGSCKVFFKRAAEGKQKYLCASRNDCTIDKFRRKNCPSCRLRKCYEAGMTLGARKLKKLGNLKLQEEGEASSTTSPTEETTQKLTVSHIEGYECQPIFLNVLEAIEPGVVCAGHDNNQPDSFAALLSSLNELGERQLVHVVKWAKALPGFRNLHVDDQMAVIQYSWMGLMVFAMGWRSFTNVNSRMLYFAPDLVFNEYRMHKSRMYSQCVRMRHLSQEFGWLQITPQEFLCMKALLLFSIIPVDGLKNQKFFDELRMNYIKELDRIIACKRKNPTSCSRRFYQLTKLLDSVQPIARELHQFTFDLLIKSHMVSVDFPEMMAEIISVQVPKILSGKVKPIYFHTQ
X-box-binding protein 1 (Homo sapiens), sequence (P17861 whole entry, looked up): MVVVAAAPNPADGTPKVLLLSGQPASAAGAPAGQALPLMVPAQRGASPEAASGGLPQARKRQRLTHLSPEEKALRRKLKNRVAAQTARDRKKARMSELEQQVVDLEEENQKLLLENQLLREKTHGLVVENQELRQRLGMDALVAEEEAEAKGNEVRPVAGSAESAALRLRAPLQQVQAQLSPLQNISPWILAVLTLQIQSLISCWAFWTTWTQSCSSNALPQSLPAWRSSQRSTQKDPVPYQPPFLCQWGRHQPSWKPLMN
Oxysterols receptor LXR-alpha (Homo sapiens), sequence (Q13133 whole entry, looked up, the tested form may be a part): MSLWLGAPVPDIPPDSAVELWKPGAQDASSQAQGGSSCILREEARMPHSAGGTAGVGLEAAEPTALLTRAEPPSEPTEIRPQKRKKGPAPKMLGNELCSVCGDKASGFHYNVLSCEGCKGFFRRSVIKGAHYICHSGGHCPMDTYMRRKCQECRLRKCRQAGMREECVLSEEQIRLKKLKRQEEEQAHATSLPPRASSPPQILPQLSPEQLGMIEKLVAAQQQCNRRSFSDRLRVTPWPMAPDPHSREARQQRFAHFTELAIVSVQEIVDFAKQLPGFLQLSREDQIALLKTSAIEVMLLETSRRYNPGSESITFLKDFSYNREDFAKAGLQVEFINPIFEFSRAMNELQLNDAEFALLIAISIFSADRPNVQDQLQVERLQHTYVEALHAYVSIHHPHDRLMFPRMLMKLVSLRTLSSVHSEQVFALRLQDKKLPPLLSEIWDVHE
Nuclear receptor subfamily 1 group I member 3 (Homo sapiens), sequence (Q14994 whole entry, looked up, the tested form may be a part): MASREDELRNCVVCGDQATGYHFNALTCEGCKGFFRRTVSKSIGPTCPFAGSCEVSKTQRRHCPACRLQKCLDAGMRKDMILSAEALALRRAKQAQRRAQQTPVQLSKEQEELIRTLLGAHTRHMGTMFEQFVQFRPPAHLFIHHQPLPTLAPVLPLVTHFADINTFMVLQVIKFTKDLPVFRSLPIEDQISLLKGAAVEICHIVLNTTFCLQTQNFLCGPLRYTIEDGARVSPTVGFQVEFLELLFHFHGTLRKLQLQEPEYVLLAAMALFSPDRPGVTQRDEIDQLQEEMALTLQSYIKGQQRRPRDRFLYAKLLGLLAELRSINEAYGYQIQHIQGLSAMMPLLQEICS

C[N+]1(C)CCCCC1
inactive: [1] | [2] | [3] | [4] | [5] | [6] | [7] | [8] | [9] | [10]

CC(Oc1cccc(Cl)c1)C(=O)O (stereo not given)
inactive: [1] | [2] | [3] | [4] | [5] | [11] | [7] | [12] | [9] | [10]

CC1=NNC(=O)N(/N=C/c2cccnc2)C1
inactive: [1] | [2] | [3] | [4] | [13] | [6] | [7] | [8] | [14] | [12] | [9] | [10]

S=C1NCCN1
inactive: [1] | [2] | [3] | [4] | [6] | [7] | [8] | [14] | [12] | [9] | [10]

COP(=O)(OC)OC(Br)C(Cl)(Cl)Br (stereo not given)
inactive: [1] | [2] | [3] | [4] | [5] | [11] | [15] | [7] | [8] | [10]

CC(C1CC1)C(O)(Cn1cncn1)c1ccc(Cl)cc1 (stereo not given)
inactive: [1] | [2] | [3] | [4] | [5] | [6] | [7] | [12] | [9] | [10]

CSc1nnc(C(C)(C)C)c(=O)n1N
inactive: [1] | [2] | [3] | [4] | [7] | [8] | [14] | [9] | [10]

CC(C)[C@H](C(=O)O[C@H](C#N)c1cccc(Oc2ccccc2)c1)c1ccc(Cl)cc1
inactive: [1] | [2] | [16] | [4] | [5] | [8] | [10]

Nc1nc(N)nc(NC2CC2)n1
inactive: [1] | [2] | [4] | [5] | [13] | [11] | [15] | [6] | [7] | [14] | [12] | [9] | [10]

CC(C)=CC1C(C(=O)OCN2C(=O)C3=C(CCCC3)C2=O)C1(C)C (stereo not given)
inactive: [1] | [2] | [17] | [5] | [13] | [11] | [6] | [7] | [12] | [9]
active: [3] 31.7 µM | [4] 50 µM | [10] 50 µM

CN1COCN(Cc2cnc(Cl)s2)C1=N[N+](=O)[O-]
inactive: [1] | [2] | [3] | [4] | [11] | [15] | [6] | [7] | [8] | [14] | [12] | [10]

Cc1nn(-c2cc(NS(C)(=O)=O)c(Cl)cc2Cl)c(=O)n1C(F)F
active: [3] 30.8 µM
inactive: [1] | [2] | [4] | [17] | [5] | [13] | [6] | [7] | [8] | [10]

CCOP(=S)(OCC)SCCSCC
inactive: [1] | [2] | [16] | [4] | [7] | [8] | [14] | [10]

O=C(O)c1cc(Oc2ccc(C(F)(F)F)cc2Cl)ccc1[N+](=O)[O-]
inactive: [1] | [2] | [4] | [5] | [11] | [7] | [8] | [12] | [10]

O=c1ccc(=O)[nH][nH]1
inactive: [1] | [2] | [3] | [4] | [17] | [5] | [6] | [7] | [8] | [14] | [12] | [9] | [10]

CN(C)C(=O)Nc1cccc(C(F)(F)F)c1
inactive: [1] | [2] | [3] | [4] | [5] | [7] | [12] | [10]

C[Si](Cn1cncn1)(c1ccc(F)cc1)c1ccc(F)cc1
inactive: [1] | [2] | [4] | [6] | [7] | [8] | [14] | [12] | [9] | [10]
active: [3] 27.6 µM

CCOP(=S)(OCC)Oc1ccc2c(C)c(Cl)c(=O)oc2c1
inactive: [1] | [2] | [16] | [4] | [5] | [13] | [11] | [6] | [7] | [14] | [12] | [9] | [10]
